Bioassay records (PubChem)
Hits are enriched below; roughly 2.9% of the tested compounds scored in any of these assays.
Nrf2 ARE act: qHTS of Nrf2 Activators | hit rate 0.31% among 410,000 | AREc32 ARE-luciferase reporter (MCF7-derived line), luminescence, 24 h | Potency, µM (top dose mostly 46.1 µM), for inactives: at the top dose activation, hits mostly activators; note: % of control where 0% means no effect; nearly all actives have a fitted effect of over 65% in size
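Each well held 1000 AREc32 cells, which were incubated with compound for 24 hr at 37 deg C after overnight attachment, and ARE reporter activity was quantified by firefly luciferase luminescence.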
ATXN2 expr inh: Primary qHTS for Inhibitors of ATXN expression | HEK-293 ATXN2-luciferase reporter, luminescence, 24 h | Potency, µM (titrated, usually from 57 µM), without a hit: at the highest dose activity change, negative = inhibition, actives largely listed as inhibitors | hit rate 0.72% among 360,000 | AID 1745845, 2022; note: % is set by controls: 0 for no effect and ±100 for the full control effect; nearly all actives have a fitted effect of over 55% in size
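qHTS (up to 57 uM final) was run with 24 h compound exposure of reporter cells at 37 °C. Each well was multiplexed: SteadyGlo luminescence measured ATXN2-luciferase expression after a fluorogenic Gly-Phe-AFC viability readout (25 uM final).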
Nrf2 block: Nrf2 qHTS screen for inhibitors; Potency, µM (series often up to 46 µM), without a hit: at the top dose activity change, negative = inhibition, hits mostly inhibitors; A549 ARE-Fluc reporter, luciferase luminescence, 18-24 h; hit rate 2.1% among 360,000; note: % is set by controls: 0 for no effect and ±100 for the full control effect; nearly all actives have a fitted effect of over 60% in size
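Nrf2 activity is the BugLite luminescence, read 15 min after reagent at room temperature, following CellTiter-Fluor cytotoxicity readout (30 min, 37C). Compound titrations were applied for 18-24 h to 5000 A549 ARE_Fluc cells/well in 5% FBS OPTI-MEM.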
A549 viability: Nrf2 qHTS screen for inhibitors: counterscreen for cytotoxicity. Potency, µM (series often up to 46 µM), for inactives: at the highest dose activity change, negative = cytotoxicity, most hits filed as inhibitors. hit rate 0.16% among 390,000. A549 ARE-Fluc cells, CellTiter-Fluor viability, 18-24 h; note: % is set by controls: 0 for no effect and ±100 for the full control effect
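Cytotoxicity counterscreen: CellTiter-Fluor fluorescence was measured in A549 ARE_Fluc cells after 18-24 h of compound exposure in a concentration series. The subsequent BugLite luminescent read reports ARE-luciferase activity.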
S2 tox: Viability Counterscreen for Primary qHTS for Inhibitors of ATXN expression. S2 cells (HEK-293 line with an ATXN2-luciferase reporter) viability, CellTiter-Fluor protease fluorescence, 24 h. Potency, µM (highest dose often 56.7 µM), actives largely listed as cytotoxic. hit rate 0.49% among 400,000. AID 651635, 2014; note: nearly all actives have a fitted effect of over 40% in size
* = called active by the depositor; i = inactive; ? = inconclusive; · = no result given. Calls come from the whole dose curve; as a rule, active = well fitted curve in the direction sought with a large enough effect; inconclusive = small, poorly fitted or top-dose-only effect, or another doubt; inactive = no such curve, though single readings can be large; an effect the other way counts as inactive or inconclusive. Potency is the fitted concentration of half-maximal effect.

SMILES | Nrf2 ARE act | ATXN2 expr inh | Nrf2 block | A549 viability | S2 tox
Cc1ccc(CNc2ncnc3ccc(-c4ccc5c(c4)OCO5)cc23)o1 | · | · | 0% | -4% | ·
CCN1C(=O)C(=Cc2cccc(OC)c2Oc2ccc([N+](=O)[O-])cc2[N+](=O)[O-])SC1=S | 24% | 22µM* | ? | ? | 13µM*
Cc1cc(O)c(C(c2ccc(F)cc2)N2CCCCC2)c(=O)n1Cc1ccco1 (stereo unspecified) | 0% | · | · | 2% | ·
COc1ccccc1C1CN(Cc2cccc3nccnc23)Cc2ccccc2O1 (stereo unspecified) | · | · | · | · | i
O=C1CC(c2ccccc2)Cc2[nH]c(=O)c(C(=O)Nc3ccc(F)cc3)cc21 (stereo unspecified) | -1% | 9% | · | -1% | i
O=C(Nc1cc(Cl)ccc1-n1cncn1)c1ccc([N+](=O)[O-])o1 | 13µM* | -38% | 10% | -5% | ?
C[C@H](CO)N1C[C@H](C)[C@H](CN(C)CC2CCCCC2)Oc2ccc(NS(=O)(=O)c3ccc(F)cc3)cc2CC1=O | 0% | ? | ? | -18% | 28µM*
O=C(CSc1nc2ccccc2nc1Cc1ccc(Cl)cc1)Nc1ccc2c(c1)OCO2 | 7% | · | · | 5% | ·
N=c1sccn1CC(=O)Nc1cccc(S(=O)(=O)N2CCCCCC2)c1 | 4% | · | ? | -22% | 16µM*
CCn1c(=O)c2sccc2n2c(CCC(=O)N3CCN(c4ccc(C(C)=O)cc4)CC3)nnc12 | 0% | 0% | -7% | -5% | i
CCNc1cccc(S(=O)(=O)N2CCN(S(=O)(=O)c3ccc4c(c3)OCCO4)CC2)c1 | · | · | ? | -8% | ·
Oc1ccccc1C1SC(c2ccccc2O)SC(c2ccccc2O)S1 (stereo unspecified) | 0% | 20µM* | 22% | -1% | ·
COc1ccccc1CCNCc1cc2cccc(C)c2nc1-c1cccs1 | · | · | · | · | i
COc1ccc2c(c1)c(C(C)=O)c(C)n2CCc1ccccc1 | -1% | -21% | 13µM* | -18% | i
COC(=O)c1c(C)[nH]c(C(=O)/C=C/c2ccccc2)c1C | 1% | 51% | ? | -3% | i
CCOc1cc(CNCCc2ccc(S(N)(=O)=O)cc2)ccc1OCc1ccc(Cl)cc1 | -2% | ? | · | ? | ?
CCC(C)NC(=O)c1ccc2nc(-c3cccs3)c(-c3cccs3)nc2c1 (stereo unspecified) | · | · | -29% | 0% | ·
NC(Cc1ccc(C(F)(F)F)cc1)c1csc(Nc2cc(NCc3ccco3)ncn2)n1 (stereo unspecified) | -4% | 14µM* | · | · | 25µM*
COc1cccc(CN(C)C(=O)c2cnn(-c3ncc4c(n3)-c3ccccc3CCC4)c2C)c1 | · | · | · | · | i
Cc1csc(SCC(=O)Nc2sc3c(c2C#N)CCC3)n1 | 2% | 5% | -22% | -26% | i
Cc1ccccc1OCC(=O)N/N=C/c1cc2ccccc2nc1Cl | 1% | 6% | 18µM* | -27% | i
O=S(=O)(CC(CN1CCCC1)N1CCCC1)c1ccc2ccccc2c1 (stereo unspecified) | 2% | -1% | ? | ? | 11µM*
COc1ccccc1-c1c(C(F)(F)F)oc2cc(OS(C)(=O)=O)ccc2c1=O | 2% | -2% | 8.2µM* | -11% | i
COc1cc(NC(=O)CSc2ccc(-c3ccccn3)nn2)cc(OC)c1 | 0% | ? | ? | -26% | i
CCOc1ccccc1NC(=O)c1nn(C)c2c1CSc1ccccc1-2 | 3% | · | 18µM* | -13% | ·
SMILES | Nrf2 ARE act | ATXN2 expr inh | Nrf2 block | A549 viability | S2 tox
CCCc1nn2c(=O)cc(COC(=O)c3ccccc3NC(=O)c3ccc(OCC)cc3)nc2s1 | 0% | 15% | · | 1% | i
COCc1ccc(CN2Cc3ccccc3OC(c3ccccc3OC)C2)o1 (stereo unspecified) | · | · | · | · | i
Cc1ccc(-c2csc(NC(=O)c3cccc(S(=O)(=O)N4CCN(C)CC4)c3)n2)cc1 | 3% | -28% | -19% | -6% | i
CCOC(=O)[C@H]1[C@H]2COc3ccc(Cl)cc3[C@@H]2N2C(=O)c3ccc(F)cc3NC(=O)[C@@]12C | 3% | 5% | 23µM* | -8% | i
Oc1ccc(N=Nc2ccc3ccccc3c2)cc1 | 10% | 72% | 2.6µM* | -23% | i
CCOC(=O)C(=CNc1ccc2c(c1)nnn2-c1ccc(Cl)cc1)C(=O)OCC | 4% | 24µM* | 29µM* | ? | ?
Cc1ccc(NC(=S)Nc2ccc(C(C)C)cc2)cc1S(=O)(=O)N1CCCCCC1 | 11% | ? | 12µM* | ? | ?
COc1ccc(Cn2nnnc2CN(Cc2cc3ccc(C)cc3[nH]c2=O)C2CCCC2)cc1 | 1% | -7% | 21µM* | ? | i
O=C(CN1CCN(c2ccccn2)CC1)Nc1ccc(Oc2ccccc2)cc1 | 1% | -12% | · | 17% | i
CN(C(=O)CSc1nnc(-c2ccccc2F)o1)c1ccccc1 | 4% | 22% | ? | 4% | i
COc1ccc(C(=O)NC(=S)N(Cc2ccccc2)Cc2ccccc2)cc1 | 5% | -37% | 18µM* | -23% | i
Cc1cc(C)c2c(=O)n(CC(=O)NCCCN3CCN(c4ccccc4F)CC3)sc2n1 | 1% | ? | 1% | 0% | 19µM*
COc1ccc(S(=O)(=O)NCc2ccco2)c2ccccc12 | ? | 6% | 3.7µM* | ? | i
C[C@@H]1[C@H](O)[C@@H](C)C=CC=CC=CC=CC=CC=CC=C[C@H](O[C@@H]2O[C@H](C)[C@H](O)[C@H](N)[C@@H]2O)C[C@@H]2O[C@](O)(C[C@@H](O)C[C@@H](O)[C@H](O)CC[C@@H](O)C[C@@H](O)CC(=O)O[C@H]1C)C[C@H](O)[C@@H]2C(=O)O | · | 34% | · | · | ·
N#CCNC(=O)c1ccc(-c2ccnc(Nc3ccc(N4CCOCC4)cc3)n2)cc1 | · | 19µM* | · | · | ·
C=C(c1ccccc1)c1ccc(N(C)C)cc1 | 3% | -2% | 16µM* | -3% | i
Cc1ccc(/C=C2\SC(=S)N(CCCC(=O)Nc3cccnc3)C2=O)cc1 | -2% | 3.5µM* | 12µM* | ? | ?
